DT40 TDP1 no CPT: qHTS for Inhibitors of human tyrosyl-DNA phosphodiesterase 1 (TDP1): qHTS in cells in absence of CPT; DT40 Tdp1-/- hTDP1 cells, no CPT, ATP luminescence, 48 h; Potency, µM (doses to about 46.2 µM), inactives show at the highest dose activity change, negative = growth inhibition, usual class: inhibitors; hit rate 15% among 420,000; AID 686978, 2013; further: potency means the concentration at half of the fitted maximal effect; nearly all actives have a fitted effect of over 55% in size
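Compound effects on proliferation are scored in DT40 Tdp1-/-;hTDP1 cells in the absence of CPT. ATP levels (CellTiter-Glo luminescence) are recorded after a ≥48 hr, 37 °C incubation.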
DT40 TDP1 CPT: growth inhibition of DT40 Tdp1-/-;hTDP1 cells with camptothecin (screen for TDP1 inhibitors) | chicken DT40 Tdp1-/-;hTDP1 cells + 20 nM CPT, ATP luminescence, 48 h | Potency, µM (series often up to 46.2 µM), for the others: top-dose activity change, negative = growth inhibition, hits mostly inhibitors | hit rate 12% among 420,000 | AID 686979; further: potency means the concentration at half of the fitted maximal effect; nearly all actives have a fitted effect of over 55% in size
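Chicken DT40 Tdp1-/- cells stably complemented with human TDP1 were seeded at 400 cells/well in medium containing 20 nM camptothecin, exposed to pin-transferred compounds, and grown at 37 °C for at least 48 hr. Viability was read as ATP luminescence.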
HT1080 IDH1KD tx: toxicity to HT-1080 IDH1 knockdown cells (counter line); HT-1080 IDH1 knockdown viability, ATP luminescence, 48 h; Potency, µM (doses to about 46.1 µM), for inactives: at the top dose activity, negative = toxicity, most hits filed as cytotoxic; hit rate 2% among 360,000; AID 686971;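 further: potency means the concentration at half of the fitted maximal effect; 0% = DMSO wells and -100% = cell-free medium wells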
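After a 2 h attachment period, IDH1KD HT-1080 cells took pin-transferred compound for 48 h at 37 °C; ATP-based luminescence after 10 min room-temperature reagent incubation reported viability.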
IL-1B inflam inh: blocks inflammasome-driven IL-1 beta release | THP-1 LPS/ATP IL-1B secretion, AlphaLISA, 16 h; active compounds read low | activity change, % at 57.5 µM | hit rate 4.7% among 360,000 | AID 743279; in the data active means activity change below about -50%; inconclusive means mostly about -30% to -49%
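THP-1 cells pretreated 1 hr with compounds (up to 57.5 uM final), then stimulated with LPS (250 ng/mL final) plus ATP (1.25 mM final); secreted IL-1B measured by AlphaLISA after 16 hr, decreased signal indicating inhibition.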
HT1080NT lethal: kills 2HG-producing HT-1080-NT fibrosarcoma cells | HT-1080-NT fibrosarcoma viability, CellTiter-Glo ATP luminescence, 48 h | Potency, µM (titrated, usually from 46.1 µM), without a hit: at the top dose activity, negative = less viability, hits mostly cytotoxic | hit rate 1.6% among 360,000 | AID 686970;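 further: NT is the 2HG producing partner of a matched IDH1 knockdown line; potency means the concentration at half of the fitted maximal effect; 0% = DMSO-treated cells and -100% = media-only wells without cells; nearly all actives have a fitted effect of over 55% in size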
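Compounds were tested in concentration-response format on HT-1080-NT cells for 48 hours at 37 degrees C. Cell viability came from CellTiter-Glo luminescence; curves were classified by r2, response magnitude and activity.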
The depositor's hits bear a star; ? = inconclusive; . = not tested or not shown. Rows were chosen to be rich in hits. Some 19% of all compounds tested hit in one or more screens of this group. Unless noted, the call rests on the fitted dose curve; in most records, active means well fitted curve in the direction sought with a large enough effect; inconclusive means small, poorly fitted or top-dose-only effect, or another doubt; inactive means no such curve, though single readings can be large; an effect the other way counts as inactive or inconclusive. Unless noted, on the % scale 0 is the no-effect control and ±100 the full control effect.

SMILES	DT40 TDP1 no CPT	DT40 TDP1 CPT	HT1080 IDH1KD tx	IL-1B inflam inh	HT1080NT lethal
CN1OCC2Cn3c(nc4ccccc43)C21 (stereo not drawn)	-13%	1%	1%	42	1%
COc1ccc(C(c2nnnn2-c2ccc3c(c2)OCCO3)N2CCC3(CC2)C(=O)NCN3c2ccccc2)cc1 (stereo not drawn)	26µM*	?	?	-5	-28%
CCP(=S)(CC)c1ccc(N(C)C)cc1	?	?	15%	17	-3%
CCCCn1nnnc1C(c1ccnc2ccccc12)N1CCC2(CC1)C(=O)NCN2c1ccccc1 (stereo not drawn)	?	16µM*	-1%	-14	10%
COC(=O)C1(C(=O)OC)C[C@H](c2ccc(OC)cc2)N(Cc2ccccc2OC)[C@@H]1c1ccccc1	?	?	-7%	-21	0%
CNC1C2CN3CCC(O2)C13 (stereo not drawn)	-3%	2%	.	.	.
O=C(c1ccncc1)N1CCC2(CC1)CN(Cc1ccccc1)C2	12%	-12%	.	.	.
C[C@]12CCC(OC(=O)CCC(=O)O)CC1=CCC1C2CC[C@]2(C)C(=O)CCC12 (stereo partly drawn)	-22%	3%	2%	-8	6%
Cc1cc(/C=C2\C(=O)NC(=O)N(c3ccc(Cl)cc3)C2=O)c(C)n1-c1sc2c(c1C#N)CCCC2	?	?	?	-26	-14%
CCOC(=O)C(C)(CC)NC(=O)CSP(=S)(OCC)OCC (stereo not drawn)	?	?	6%	22	1%
O=C(CNC(=O)c1ccco1)OCN1C(=O)c2ccccc2C1=O	?	?	13%	1	16%
C[C@]12CC[C@H](O)C[C@H]1CC[C@@H]1[C@@H]2CC[C@]2(C)[C@@H](C3=CC(=O)OC3)CC[C@]12O	12µM*	?	0.26µM*	?	0.52µM*
Cc1cc(N2CCNCC2)nc2ccccc12	?	-9%	-1%	-63*	?
CCOC(=O)[C@]12Cc3ccccc3[C@H]1N(Cc1ccccc1)C(=O)c1cc(F)c(F)cc12	23µM*	?	?	-67*	?
CC(=O)CC1CCCCN1 (stereo not drawn)	1%	-2%	.	.	.
c1ccc2c(CCN3CCCCC3)c[nH]c2c1	0%	-14%	?	-12	-13%
O=C(c1ccc2c(c1)N(Cc1ccc(F)cc1Cl)C(=O)c1ccccc1S2)N1CCC2(CC1)OCCO2	23µM*	23µM*	.	.	.
O=C1C2CCN(CC2)C1Cc1ccc(OCCOc2ccccc2)cc1 (stereo not drawn)	?	29µM*	-16%	19	-7%
Cc1ccc(N)c(C(=O)c2ccc(Br)cc2)c1	?	?	-16%	-1	-26%
O=S(=O)(c1ccc(F)cc1)N1CN2CCN(C2)C1	?	?	1%	2	0%
CCN(CC)Cc1nccn1-c1ccc([N+](=O)[O-])cc1C(=O)c1ccccc1Cl	6µM*	-83%	.	.	.
c1ccc2c(CN3CCCCC3)c[nH]c2c1	?	8.2µM*	-4%	0	-1%
CCc1cccc(C)c1N(C(=O)CCl)C(C)COC (stereo not drawn)	-17%	?	.	.	.
OC1(c2ccc(Cl)cc2)CCN(Cc2c[nH]c3ccccc23)CC1	16µM*	13µM*	18µM*	?	18µM*
C[C@]12CC[C@H](OS(=O)(=O)O)CC1=CC[C@@H]1[C@@H]2CC[C@]2(C)C(=O)CC[C@@H]12	5%	8%	7%	4	5%
CC(C)(C)NCC(O)c1cc(Cl)c(N)c(C(F)(F)F)c1 (stereo not drawn)	-16%	14%	.	.	.
Oc1ccc2[nH]cc(CCCCN3CC=C(c4ccccc4)CC3)c2c1	17µM*	27µM*	.	.	.
